We go through 20 compounds from PubChem BioAssay (NCI).

This is part of a sample that, as a whole, favours compounds with a hit. Of some 79,000 tested, about 15% had one in any assay. Values without a mark were called inactive. Activity calls are given as the source filed them. No stated cut-off is given here; in the data, active means growth inhibition above about 70%; inactive means the rest.

Experiment [1] in a line: NCI Yeast Anticancer Drug Screen. Data for the rad50 strain (AID 155).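 Further: 0% = growth of vehicle-only cultures of the same strain.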 To be noted: S. cerevisiae rad50 strain growth inhibition; at 50.0 µM; hits give high values. In outline: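 Yeast carrying a defined DNA repair defect were exposed to test compounds, and growth was compared with vehicle-treated controls to give percent inhibition.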
Experiment [2] can be described thus: NCI Yeast Anticancer Drug Screen. Data for the mec2-1 strain (AID 157). The settings on record: S. cerevisiae mec2-1 strain, at 50.0 µM, hits give high values. A digest of the protocol: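 Growth inhibition is read against vehicle-treated controls after compound exposure of the mec2-1 yeast strain, which is defective in DNA damage repair or cell cycle control.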

Experiment [3] is described as follows: NCI Yeast Anticancer Drug Screen. Data for the sgs1 mgt1 strain (AID 161).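 Further: 0% = growth of cultures given vehicle only.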 To be noted: S. cerevisiae sgs1 mgt1 strain, at 50.0 µM, hits give high values. A digest of the protocol: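 Compounds are added to genetically altered yeast, and growth is compared with cultures given vehicle alone to give percent inhibition.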
A short description of experiment [4]: NCI Yeast Anticancer Drug Screen. Data for the cln2 rad14 strain (AID 165).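 Further: 0% = growth equal to vehicle treated cultures.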 To be noted: S. cerevisiae cln2 rad14 strain, at 50.0 µM, hits give high values. In outline: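 Growth inhibition, relative to vehicle-treated controls, is the read-out. The test organism is a yeast strain with defined genetic alterations, cln2 rad14.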
Experiment [5] in a line: NCI Yeast Anticancer Drug Screen. Data for the bub3 strain (AID 167). To be noted: S. cerevisiae bub3 mutant strain, at 50.0 µM, hits give high values. In outline: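 Compounds were applied to a genetically altered yeast strain carrying a cell-cycle control defect. Growth inhibition was scored against vehicle-treated controls.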
Experiment [6] in a line: NCI Yeast Anticancer Drug Screen. Data for the mlh1 rad18 strain (AID 175). The settings on record: S. cerevisiae mlh1 rad18 strain growth inhibition; at 50.0 µM; hits give high values. In outline:
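Cells of a genetically altered yeast strain, deficient in DNA damage repair, were treated with compound. Their growth was then compared with that of vehicle-treated cultures to give inhibition.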

With `COc1ccc2cc(CC(=O)c3ccccc3)ccc2c1`, the growth inhibition in experiment [1] was -24.2%; in experiment [2], -6.95%; in experiment [3], -11.2%; in experiment [4] it was -37.8%; in experiment [5] it was -17.1%; in experiment [6], -3.5%.

With `CCCCNC(=O)NC1CC(OC2CC(O)(C(C)=O)Cc3c(O)c4c(c(O)c32)C(=O)c2c(OC)cccc2C4=O)OC(C)C1O` (stereo not given), the growth inhibition in experiment [1] is 30.2%; in experiment [2], 14.9%; in experiment [3], 22.9%; in experiment [4], 0.8%; in experiment [5] it was 1.25%; in experiment [6], 29.9%.

Consider `Cc1cccc2c1C1C(CC2=O)C(=O)c2ccccc2C1C` (stereo not given), for which the growth inhibition is 7% in experiment [1]; -17.8% in experiment [2]; 3.5% in experiment [3]; 8.9% in experiment [4]; 11.6% in experiment [5]; 11.5% in experiment [6].

Regarding `COc1ccc(C(CC(=O)O)CC(=O)O)cc1[N+](=O)[O-]`, the growth inhibition is 0.75% in experiment [1]; -1.7% in experiment [2]; -2.1% in experiment [3]; -6.2% in experiment [4]; 15.9% in experiment [5]; 10.8% in experiment [6].

`O=C(Nc1ccccc1C(=O)N/N=C/c1ccc(Cl)cc1)c1ccccc1Cl`: the growth inhibition in experiment [1] was 49.2%; in experiment [2], 27.9%; in experiment [3], 22.6%; in experiment [4], 29.6%; in experiment [5], 42.1%; in experiment [6], 25.8%.

For `COC(=O)C1(CC(=O)Cc2ccccc2)NC(=S)NC(=O)C1C#N` (stereo not given), the growth inhibition in experiment [1] is 8.45%; in experiment [2], -7.7%; in experiment [3] it was -12.2%; in experiment [4], -12.1%; in experiment [5], -29.1%; in experiment [6] it was 4.8%.

As for `O=C(N/C(=C\c1cc(Cl)ccc1Cl)c1nc2ccccc2[nH]1)c1ccccc1`, the growth inhibition in experiment [1] was 50.2%; in experiment [2], 8.65%; in experiment [3], 31.9%; in experiment [4] it was 25%; in experiment [5] it was 43.9%; in experiment [6], 42.3%.

On to `COc1ccc(NC(=O)/C(Cc2cc(=O)oc3cc(O)ccc23)=N\NC(C)(C)C)c(OC)c1`, for which the growth inhibition in experiment [1] is -4.4%; in experiment [2], 2.8%; in experiment [3], 9.3%; in experiment [4] it was 4%; in experiment [5], -1.8%; in experiment [6], 7.3%.

Consider `CCOC(=O)c1ccc(NC(=O)CCCCCCCCC(=O)Nc2ccc(C(=O)OCC)cc2)cc1`, for which the growth inhibition in experiment [1] was 7.5%; in experiment [2], -5.6%; in experiment [3] it was -0.85%; in experiment [4] it was -8.45%; in experiment [5] it was -2.1%; in experiment [6], -6.95%.

As to `CC(=O)OC1CCC2(C)OC(=O)CC2C1` (stereo not given), the growth inhibition in experiment [1] is 2.2%; in experiment [2], 8.55%; in experiment [3], 6.9%; in experiment [4], -41.9%; in experiment [5], 9.6%; in experiment [6], 1.4%.

As for `CCCOC1NC(=O)Oc2ccccc21` (stereo not given), the growth inhibition in experiment [1] is -14.8%; in experiment [2] it was -6.1%; in experiment [3], -0.9%; in experiment [4], -30.4%; in experiment [5] it was -1.55%; in experiment [6], 13.8%.

Turning to `COC1/C=C/OC2(C)Oc3c(C)c(O)c4c(O)c(c(/C=N/N(C)c5ccc([N+](=O)[O-])cc5[N+](=O)[O-])c(O)c4c3C2=O)NC(=O)C(C)=C/C=C/C(C)C(O)C(C)C(O)C(C)C(OC(C)=O)C1C` (stereo not given), the growth inhibition in experiment [1] is 10.2%; in experiment [2], 55.6%; in experiment [3], 31.5%; in experiment [4] it was 63.6%; in experiment [5] it was 40.3%; in experiment [6], 56%.

As for `COc1ccc(C(=O)/C=C/c2ccncc2)cc1OC`, the growth inhibition in experiment [1] is 41.8%; in experiment [2], 38.4%; in experiment [3], 51.5%; in experiment [4], 5.55%; in experiment [5], 32.5%; in experiment [6], 36.9%.

On to `CCOC(=O)CC(CC(=O)OCC)(C(=O)OCC)C(=O)OCC`, for which the growth inhibition in experiment [1] was -2.2%; in experiment [2], 4.45%; in experiment [3] it was 8.55%; in experiment [4], -57.2%; in experiment [5] it was -17.3%; in experiment [6] it was -1.95%.

`CCc1cc2c(cc1C(=O)CCN1CCCC1)C(C)(C)CCC2(C)C`: the growth inhibition was 99.5% (active) in experiment [1]; 99.7% (active) in experiment [2]; 98.5% (active) in experiment [3]; 99.5% (active) in experiment [4]; 99.5% (active) in experiment [5]; 99.8% (active) in experiment [6].

For `CCc1ccc(N=Nc2ccc(Br)cc2)cc1`, the growth inhibition in experiment [1] was 8.85%; in experiment [2] it was -18%; in experiment [3], -4.95%; in experiment [4] it was 6.85%; in experiment [5], 2.85%; in experiment [6] it was -10.3%.

`CCOc1cc(CC[N+](C)(C)C)c2c(ccc3ccc(OC)c(OC)c32)c1OC`: the growth inhibition in experiment [1] was 18.1%; in experiment [2], -10.8%; in experiment [3] it was -5.4%; in experiment [4], 13.5%; in experiment [5], -15.8%; in experiment [6], -14.2%.

On to `Cc1ccc(N(CN2C(=O)CCC2=O)CS(=O)(=O)c2ccc(Cl)cc2)cc1`, for which the growth inhibition is 10.4% in experiment [1]; 3.5% in experiment [2]; -0.45% in experiment [3]; 14.7% in experiment [4]; -3.4% in experiment [5]; -19.6% in experiment [6].

`CC(Sc1nc2ccccc2c(=O)[nH]1)c1ccccc1` (stereo not given): the growth inhibition in experiment [1] is 3.1%; in experiment [2], -1.85%; in experiment [3], 3.3%; in experiment [4] it was -21.8%; in experiment [5], 7.3%; in experiment [6], -6.7%.

For `CC(CCC(=O)O)[C@H]1CCC2[C@H]3C(CC(=O)[C@@]21C)[C@@]1(C)CCC(O)C[C@H]1C[C@@H]3O` (stereo not given in full), the growth inhibition in experiment [1] was -7.75%; in experiment [2], -7.7%; in experiment [3], 5.9%; in experiment [4] it was -29.4%; in experiment [5], -17.1%; in experiment [6], -11.7%.
